Assay outcomes deposited in PubChem BioAssay by Johns Hopkins Ion Channel Center.
Sampled rows, rich in hits. Any-hit rate of the full collection: about 2.4%.
CHT PAM = CHT positive allosteric modulators, primary screen, cell-based, membrane potential dye, choline EC20; High affinity choline transporter 1 (Homo sapiens), Q9GZV3; CHT-expressing cells; hits give high values; LV-AA mutant CHT in HEK293 cells; B-score at 10 µM; 310,000 compounds, 0.49% hits; AID 488977, 2010;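 active = initial fluorescence not abnormally high and integrated response B-score, plate-corrected, over 3 SD above library mean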
ANO1 block = TMEM16A chloride channel inhibitors, primary screen, cell-based, HTS; Anoctamin-1 (Mus musculus), Q8BHY3; HEK293 TMEM16A/YFP iodide influx fluorescence, ionomycin; normalized B-score (activity score, 25-100; higher = stronger inhibition) at 10 µM; 310,000 compounds, 1.2% hits; AID 588511, 2011;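 active = ratio plate-corrected score three or more library SD toward inhibition, starting fluorescence score within five deviations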;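 also: score derived from kinetic fluorescence span divided by baseline fluorescence per well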
TMEM16A act = TMEM16A chloride channel activators or potentiators, primary screen, cell-based, HTS. Anoctamin-1 (Mus musculus), Q8BHY3. HEK293 TMEM16A/YFP-H148Q/I152L, iodide quench fluorescence; hits give low values. B-score at 10 µM. 340,000 compounds, 0.3% hits;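 active = fluorescence-ratio B-score plate-corrected deviation score at least 3 library SD below zero, with starting fluorescence score within 5 deviations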;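 also: channel opened by trigger with iodide after compound preincubation; score built on the fluorescence ratio of max minus min over baseline; more negative score means more quench and so TMEM16A activation or potentiation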
CHT block = inhibitors of human choline transporter CHT | High affinity choline transporter 1 (Homo sapiens), Q9GZV3 | CHT-expressing cells, membrane potential dye, choline response; hits give low values | B-score at 10 µM | 310,000 compounds, 0.86% hits;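 active = B-score over 3 SD under the library average, and starting fluorescence ratio not unusually high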;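 also: choline stimulus applied at its EC90 after an EC20 pre-addition; B-score computed on integrated fluorescence ratio after choline addition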
TMEM16A reconf = TMEM16A chloride channel inhibitors, confirmation, cell-based, re-confirmation | HEK293 TMEM16A/YFP-H148Q, iodide quench fluorescence; ionomycin added to raise cell calcium | inhibition, % at 10 µM | 2,300 compounds, 39% hits | AID 652189, 2013 | shares compounds with ANO1 block;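 active = mean duplicate percent inhibition, scaled so buffer wells are 0 and the reference blocker 100, over three buffer SD above buffer mean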
TMEM16A Ca cntr = calcium mobilization in TMEM16A/YFP HEK293 cells, confirmation, counter-screen for TMEM16A inhibitor project | calcium response (% of ionomycin), % at 10 µM | shares compounds with ANO1 block | AID 652231, 2013 | 2,300 compounds, 2% hits | Fluo4 calcium mobilization;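 active = duplicate-averaged calcium signal over 20% of the ionomycin maximum, relative to buffer baseline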;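 also: each well's signal is peak minus trough fluorescence divided by its pre-addition baseline; 0% = buffer wells and 100% = ionomycin wells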
YFP-HEK293 quench = iodide YFP quench changes in parental YFP-HEK293, counter-screen for TMEM16A inhibitor project, cell-based; YFP ratio F(max-min)/F0 at 10 µM; shares compounds with ANO1 block; ionomycin; 2,300 tested, under 10 active;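 active = yellow fluorescent protein signal ratio exceeding the buffer control mean by over 5 SD of those controls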;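 also: ratio is mean of duplicate wells from kinetic YFP trace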
ClC-1 rat inh = ClC-1 chloride channel inhibition, selectivity assay for TMEM16A inhibitor project, cell-based, voltage-dependent ClC-1. shares compounds with ANO1 block. CHO ClC-1-YFP, iodide influx fluorescence quench; iodide control reads 0, buffer control 100. ratio percent, % at 10 µM. 2,300 tested, under 10 active;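 active = duplicate-mean ratio percent above the mean of iodide-only control wells, which defines zero, plus 5 of their SD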;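 also: higher percent means stronger block of ClC-1 iodide influx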
Target sequence (P35524 whole entry, looked up): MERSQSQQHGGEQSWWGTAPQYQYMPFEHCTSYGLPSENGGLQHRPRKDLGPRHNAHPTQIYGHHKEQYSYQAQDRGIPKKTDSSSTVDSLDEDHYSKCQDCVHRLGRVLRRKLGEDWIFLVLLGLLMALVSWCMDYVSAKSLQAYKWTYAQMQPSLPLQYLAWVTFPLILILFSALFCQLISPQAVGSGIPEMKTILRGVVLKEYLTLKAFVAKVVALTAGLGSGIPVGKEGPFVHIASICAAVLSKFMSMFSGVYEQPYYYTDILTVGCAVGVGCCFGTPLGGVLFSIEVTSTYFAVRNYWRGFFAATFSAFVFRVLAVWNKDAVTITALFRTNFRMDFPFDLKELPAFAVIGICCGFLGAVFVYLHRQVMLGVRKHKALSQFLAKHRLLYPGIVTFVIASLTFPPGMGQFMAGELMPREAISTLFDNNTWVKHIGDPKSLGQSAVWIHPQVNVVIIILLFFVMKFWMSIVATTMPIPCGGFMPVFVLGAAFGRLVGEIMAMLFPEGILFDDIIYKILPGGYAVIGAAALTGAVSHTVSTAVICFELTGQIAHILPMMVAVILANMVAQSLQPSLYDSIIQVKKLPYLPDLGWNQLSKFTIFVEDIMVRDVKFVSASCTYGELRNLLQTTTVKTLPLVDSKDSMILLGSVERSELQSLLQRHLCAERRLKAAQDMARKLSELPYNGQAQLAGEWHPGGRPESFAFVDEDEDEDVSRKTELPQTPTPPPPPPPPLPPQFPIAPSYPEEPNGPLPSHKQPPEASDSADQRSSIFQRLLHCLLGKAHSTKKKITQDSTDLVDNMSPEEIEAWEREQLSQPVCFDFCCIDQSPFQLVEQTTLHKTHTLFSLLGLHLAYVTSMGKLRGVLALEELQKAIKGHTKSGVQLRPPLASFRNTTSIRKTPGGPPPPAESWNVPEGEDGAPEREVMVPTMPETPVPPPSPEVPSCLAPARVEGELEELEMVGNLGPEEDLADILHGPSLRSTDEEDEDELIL
An asterisk follows results filed as active; i = inactive; . = not tested or not shown.

SMILES	CHT PAM	ANO1 block	TMEM16A act	CHT block	TMEM16A reconf	TMEM16A Ca cntr	YFP-HEK293 quench	ClC-1 rat inh
Cc1ccc(-c2noc(CCCC(=O)NC3CCCC3)n2)cc1	i	25*	i	i	i	i	-1.1	-12
Cc1cc(O)c(C(C)C)cc1N=Nc1ccccc1C(=O)O	i	i	i	i	38%*	i	-0.73	-8
O=C(CCN1C(=O)COc2ccccc21)N1CCCCC1	i	i	i	i	i	i	-0.96	-6
O=S(=O)(Nc1ccc(S(=O)(=O)N2CCCCC2)cc1)c1ccc(Br)s1	i	25*	i	i	i	i	-0.95	-4
Cc1cc(N2CCC(C)CC2)nc(NCc2ccccc2)n1	i	100*	i	i	i	i	-1.3	-20
COC(=O)c1ccc(N2NC(=O)/C(=C/c3cc(OC)c(O)c(OC)c3)C2=O)cc1	i	i	i	i	i	i	-0.75	-34
CCCOC(=O)c1ccc(Oc2cn[nH]c2-c2ccc(OCC)cc2O)cc1	i	i	i	i	.	.	.	.
CN1c2ccsc2C(O)=C(C(=S)Nc2ccc(F)c(Cl)c2)S1(=O)=O	i	25*	i	i	21%*	i	-1.1	-10
COc1ccc(-c2csc(=Nc3ccccc3)n2CCO)cc1	i	100*	i	i	44%*	i	-1.2	0
CNC(=O)c1ccc(-c2nc(-c3ccccc3)cs2)cc1	i	i	i	i	.	.	.	.
COc1ccccc1/C=C1/SC(=O)N(CCC(=O)Nc2ccc(S(=O)(=O)Nc3nccs3)cc2)C1=O	i	i	i	i	.	.	.	.
Cc1ccccc1-c1cc(C(=O)n2cccn2)c2cc(Cl)ccc2n1	i	25*	i	i	i	i	-0.99	-10
CNC(=O)N(c1ccccc1)c1ccccc1	i	i	i	i	.	.	.	.
Cc1cc(C)cc(NC(=O)c2nnn(Cc3cc(C)ccc3C)c2N)c1	i	25*	-4.6*	i	42%*	i	-1.1	-5
COc1ccccc1NC(=O)c1nnn(Cc2ccccc2)c1NC(=O)C(F)(F)F	i	i	i	i	.	.	.	.
COc1ccc(CCNc2oc(COc3ccc(Br)cc3)nc2C#N)cc1OC	i	100*	i	i	i	i	-0.96	-18
Cc1cc(C(=O)CSc2nnc(-c3ccco3)o2)c(C)n1Cc1ccco1	i	i	i	i	i	i	-0.99	-14
O=C(NCCn1cccn1)c1ccc(OC2CCN(CCc3ccccc3)CC2)cc1	i	i	i	i	.	.	.	.
CCCc1cc(C(=O)N2CCN(c3ccc(C(F)(F)F)cn3)CC2)sc1C	i	100*	i	i	i	i	-1.2	-6
O=C(NCc1cccc(Cl)c1)c1cccc(OC2CCN(C(=O)C3CC3)CC2)c1	i	100*	i	i	i	i	-1.1	-17
COc1ccccc1CN=Cc1[nH]c2ccc(Br)c(Cl)c2c1O	i	i	i	i	16%*	i	-0.9	-8
COC(=O)c1ccc(CNCC(O)COc2ccc(-c3ccccc3)cc2)cc1 (configuration not stated)	i	i	i	i	.	.	.	.
Cc1cccc(-c2nc(S(=O)(=O)c3ccccc3)c(N3CCOCC3)o2)c1	i	i	i	i	.	.	.	.
COC(=O)c1[nH]c2ccc(C)cc2c1NC(=O)CN1CCN(c2ccccc2)CC1	i	100*	i	i	20%*	i	-1.2	-12
CC(=O)c1sc(NC(=O)CCCc2nc3ccccc3c(=O)[nH]2)nc1-c1ccccc1	.	.	i	.	.	.	.	.
SMILES	CHT PAM	ANO1 block	TMEM16A act	CHT block	TMEM16A reconf	TMEM16A Ca cntr	YFP-HEK293 quench	ClC-1 rat inh
COc1ccccc1CNc1ncnc2sccc12	i	25*	i	i	i	i	-0.89	-15
N=c1c2c(ncn1Cc1ccco1)Oc1ccc3ccccc3c1C2c1ccccc1 (configuration not stated)	i	i	i	i	.	.	.	.
O=C(CCCCCCCCN1C(=O)c2ccccc2C1=O)N1CCOCC1	i	i	i	i	.	.	.	.
Cc1oc2cc3oc(=O)c(CCC(=O)NC4CC4)c(C)c3cc2c1C	i	25*	i	i	i	i	-0.78	-15
CC(OC(=O)c1oc2ccccc2c1COc1ccccc1)C(N)=O (configuration not stated)	i	i	i	i	.	.	.	.
Cc1c(C(C)C)c(=O)n(-c2ccc(S(=O)(=O)NC3CCCCC3)cc2)n1C	i	i	i	i	.	.	.	.
COc1ccc(C(C[N+](=O)[O-])c2c(C)[nH]n(-c3ccccc3)c2=O)cc1 (configuration not stated)	i	i	i	i	.	.	.	.
Cc1ccc(C)c(OCC(=O)NCCNC(=O)COc2cc(C)ccc2C)c1	i	100*	i	i	i	i	-1.2	-12
CCOC(=O)c1ccc2c(c1)N(CC(=O)N1CCCCC1)C(=O)C(C)(C)O2	i	100*	i	i	i	i	-1.2	-4
c1ccc2c(c1)OCC(CNc1ncnc3sccc13)O2 (configuration not stated)	i	25*	i	i	i	i	-1.3	-24
COc1ccc(NC(=O)c2cccc(S(=O)(=O)N3CCc4ccccc43)c2)cn1	i	25*	i	i	i	i	-1.1	-16
O=C(NCCc1ccc(Cl)cc1)C1CCCN(c2ncnc3c2nc2n3CCCCC2)C1 (configuration not stated)	i	i	i	i	.	.	.	.
CCOC(=O)c1sc2nccc(N(C)C)c2c1N=CNOCc1c(F)cccc1Cl	i	100*	i	i	i	i	-0.95	-4
O=C(Nc1cccc(Cl)c1)N1CCN(Cc2ccccc2)CC1	i	100*	i	i	i	i	-1.1	-8
O=C(C[n+]1cccc2ccccc21)c1ccc([N+](=O)[O-])cc1	i	i	i	i	.	.	.	.
